# Screen size: about 1,600 compounds; about 25 (2%) were called active. Roughly 7% stayed inconclusive and do not appear here. The sample as a whole holds a higher share of actives than the screen did. Values without a mark were called inactive. Calls follow the shape of the dose curve; as a rule, active = well fitted inhibition curve with a large enough effect; inconclusive = small, poorly fitted or top-dose-only effect, or effect the other way; inactive = no such curve, though single readings can be large or run the other way.
# Biological target: Runt-related transcription factor 1 (Homo sapiens) + Core-binding factor subunit beta (Homo sapiens) (UniProt Q01196+Q13951)
# Experiment: qHTS Assay for Compounds Blocking the Interaction Between CBF-beta and RUNX1 for the Treatment of Acute Myeloid Leukemia: Hit Validation with Orthogonal Assay
# Conditions: CBFbeta-RUNX1 binding orthogonal assay, biochemical; series mostly up to 41 µM; activity change, negative = inhibition: at the top concentration
# Source text: NIH Chemical Genomics Center [NCGC]
# NIH Molecular Libraries Probe Production centers Network [MLPCN]
# Assay Submitter (PI): Paul Liu
# Core Binding Factor (CBF) abnormalities are associated with 20-25% of all acute myeloid leukemias (AML), of which 5-10% are further sub classified as acute myelomonocytic leukemia with eosinophilia, also known as M4Eo in the FAB classification scheme. This subtype of leukemia is usually associated with chromosome 16 inversion (p13:q22). Chromosome 16 inversion results in formation of the fusion oncogene CBFB-MYH11, which encodes the fusion protein CBF-beta-SMMHC.
# It has been hypothesized that the interference of CBF-beta and RUNX1 binding could have therapeutic implications for patients with CBF mediated leukemias. We developed a CBF-beta and RUNX1 binding assay in AlphaScreenTM format and optimized it for high throughput screening to search for inhibitors. The goal of this project is to screen MLPCN's compound collection (MLSMR) for identifying the inhibitors of the interaction between CBF-beta and RUNX1 proteins as research probes. If these probes work well in the animal models, the ultimate goal of this project is to development a new drug treatment for this disease.
# This assay can not be used to assess how apparent inhibitors interfere with protein binding, and whether inhibitors specifically bind to either protein. Disruption of this protein-protein interaction, through any mechanism, is the intended target activity.
# The present data set was run to confirm the activity of hits from the primary screen using an orthogonal assay technology for measuring protein-protein interaction disruption.
# A TR-FRET (time resolved fluorescence resonance energy transfer) assay was performed using the same assay buffer, protein concentrations and incubation times as described previously in the AlphaScreen assay, except that terbium (Tb+) labeled anti-his-antibody and XL665 linked streptavidin were used to capture the binding signal. The Tb+ labeled anti-his-antibody captures His(6)-CBF and XL665 linked streptavidin binds to biotin-RUNX1. The binding of RUNX1 to CBFbrings Tb+ and XL665 to proximity resulting in a TR-FRET signal. Briefly, in a white 384-well plate, 10 µl/well of mixture of biotin-RUNX1 and His(6)-CBFwere incubated with 10 µl/well buffer (positive control) or 10 µl/well compounds (negative control) for 20 min followed by an addition of 10 µl/well of Tb+ labeled anti-his(6)-antibody and XL665 linked streptavidin. After 90 min of incubation in the dark, the assay plate was measured in the Envision plate reader using TR-FRET detection mode. For the 1536-well plate format, 3 µl/well mixture of biotin-RUNX1 and His(6)-CBF (30 nM per protein) was incubated with 23 nl/well compound (dissolved in 100% DMSO) or the equivalent DMSO concentration (positive control) for 30 min followed by the addition of 1 µl/well of 0.44 ng Tb+ labeled anti-his(6)-antibody and 5 nM streptavodin-XL665. After 90 min of incubation, the assay plate was measured in the Envision plate reader.
# The TR-FRET assay for detecting interaction between HIV-I Tat and […] was similarly performed with the recombinant full-length HIV-I Tat CLADE B and HIV-I Tat Biotin conjugated proteins supplied by Diatheva (Fano, Italy). Briefly, the His-CBF and Biotin-RUNX1 complex at a working concentration of 83.3 nM per protein were pre-incubated in assay buffer for 10 minutes on ice. Then HIV-I Tat or unlabeled CBF were added to reach final concentrations (Supplementary Figure 4b) and incubated for 5 minutes. Finally anti-His antibody and streptavidin-XL665 at a final concentration of 2.2 ng and 5 nM, respectively, were added to the plate, which was incubated for 1 hr prior to reading on the PerkinElmer Envision plate reader.
# Keywords: MLSMR, MLPCN, NIH Roadmap, qHTS, NCGC, Core binding factor, CBF, CBF-beta, Acute myeloid leukemia
# % is scaled to controls: 0 for no effect and ±100 for the full control effect; potency is read from the fitted curve at half-maximal effect.
# Runt-related transcription factor 1 (Homo sapiens) + Core-binding factor subunit beta (Homo sapiens), sequence (Q01196 whole entry, looked up): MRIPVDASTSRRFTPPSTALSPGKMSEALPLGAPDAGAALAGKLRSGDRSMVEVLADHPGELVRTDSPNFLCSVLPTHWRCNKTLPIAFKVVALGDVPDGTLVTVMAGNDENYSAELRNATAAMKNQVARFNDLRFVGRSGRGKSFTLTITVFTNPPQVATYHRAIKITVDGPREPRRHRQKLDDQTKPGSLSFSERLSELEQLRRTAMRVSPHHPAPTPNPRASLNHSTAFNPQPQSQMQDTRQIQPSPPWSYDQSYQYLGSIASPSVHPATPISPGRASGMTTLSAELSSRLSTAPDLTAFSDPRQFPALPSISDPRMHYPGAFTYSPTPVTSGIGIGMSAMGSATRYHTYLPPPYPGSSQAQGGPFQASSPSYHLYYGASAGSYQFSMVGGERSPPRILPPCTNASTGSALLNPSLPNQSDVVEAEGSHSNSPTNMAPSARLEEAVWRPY
# Runt-related transcription factor 1 (Homo sapiens) + Core-binding factor subunit beta (Homo sapiens), sequence (Q13951 whole entry, looked up): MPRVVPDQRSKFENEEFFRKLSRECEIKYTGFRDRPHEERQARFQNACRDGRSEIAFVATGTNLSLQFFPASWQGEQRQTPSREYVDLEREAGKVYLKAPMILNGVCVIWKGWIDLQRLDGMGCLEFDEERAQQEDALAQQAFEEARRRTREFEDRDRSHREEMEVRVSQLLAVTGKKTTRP
SMILES,Potency,"activity change, negative = inhibition"
CN(N=O)c1cc(O)ccc1O,–,20.1% [at 82.4 µM]
Cc1cc(OC(=O)N(C)C)nc2c1c(C)nn2C,–,-8.88%
O=C(O)CN1C(=O)CN=C(c2ccccn2)c2cc(Cl)ccc21,–,6.91%
CN(N=O)c1ccc(O)c(O)c1,2510 nM (active),–
NC(Cc1cc(O)c(O)cc1O)C(=O)O (stereo not given),10000 nM (active),–
CCC(=Nc1cccc(C(F)(F)F)c1)c1c(O)n(C)c(=O)n(C)c1=O,–,5.85%
CCCCc1ccc(C(=O)O)nc1,–,-1.88% [at 82.4 µM]
O=c1[nH]c(=S)n(-c2ccccc2)c(O)c1C=NCc1ccccn1,–,1.8%
CCC(=NCc1cccnc1)c1c(O)n(-c2ccccc2C)c(=O)[nH]c1=O,–,-2.88%
Cc1onc(-c2c(Cl)cccc2Cl)c1C(=O)Nc1ccc2c(C(F)(F)F)cc(=O)oc2c1,–,1.55%
CC(C)[C@@]1(NC(=O)[C@H]2CC3c4cccc5[nH]cc(c45)C[C@H]3N(C)C2)O[C@@]2(O)C3CCCN3C(=O)[C@@H](Cc3ccccc3)N2C1=O (stereo not given in full),–,9.43%
O=C(O)CCCCC1SCC2NC(=O)NC21 (stereo not given),20 nM (active),–
CC1CN=C(Nc2ccc(F)c(Cl)c2)S1 (stereo not given),–,6.88%
Cn1c(O)c(/C=N/N2CCOCC2)c(=O)[nH]c1=S,–,-13.8%
COC1C(OC(=O)c2ccc(C)[nH]2)C(O)C(Oc2ccc3c(O)c(NC(=O)c4ccc(O)c(CC=C(C)C)c4)c(=O)oc3c2Cl)OC1(C)C (stereo not given),–,4.43%

# Source: PubChem BioAssay AID504375 (National Center for Advancing Translational Sciences (NCATS), 2011)
